Hits are enriched below; roughly 18% of the tested compounds scored in any of these assays.
CtBP-E1A blk – CtBP/E1A binding inhibition; AlphaScreen GST-E1A/His-CtBP binding, 1536-well; hits give low values; activity change, % (no concentration beside the values); actives 0.49% (n = 340,000); AID 651724; in the data active = activity change below about -65%; inconclusive = mostly about -30% to -63%
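AlphaScreen with 125 nM GST-E1A and 125 nM His-CtBP (5X stocks) in Tris pH 8.0, 300 mM NaCl, BSA, Tween 20, TCEP. Compounds preincubated 2 h at 37 deg C, then glutathione donor/nickel acceptor beads added for 1 h at 37 deg C in dark.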
TDP1 block – blocks human tyrosyl-DNA phosphodiesterase 1 | Potency, µM (highest dose often 130 µM), for the others: top-dose activity change, negative = inhibition, actives largely listed as inhibitors | AID 485290 | actives 0.28% (n = 350,000) | recombinant TDP1, AlphaScreen DNA substrate cleavage | Q9NUW8; note: potency is the fitted concentration of half-maximal effect; nearly all actives have a fitted effect of over 40% in size
Target sequence (Q9NUW8 whole entry, looked up): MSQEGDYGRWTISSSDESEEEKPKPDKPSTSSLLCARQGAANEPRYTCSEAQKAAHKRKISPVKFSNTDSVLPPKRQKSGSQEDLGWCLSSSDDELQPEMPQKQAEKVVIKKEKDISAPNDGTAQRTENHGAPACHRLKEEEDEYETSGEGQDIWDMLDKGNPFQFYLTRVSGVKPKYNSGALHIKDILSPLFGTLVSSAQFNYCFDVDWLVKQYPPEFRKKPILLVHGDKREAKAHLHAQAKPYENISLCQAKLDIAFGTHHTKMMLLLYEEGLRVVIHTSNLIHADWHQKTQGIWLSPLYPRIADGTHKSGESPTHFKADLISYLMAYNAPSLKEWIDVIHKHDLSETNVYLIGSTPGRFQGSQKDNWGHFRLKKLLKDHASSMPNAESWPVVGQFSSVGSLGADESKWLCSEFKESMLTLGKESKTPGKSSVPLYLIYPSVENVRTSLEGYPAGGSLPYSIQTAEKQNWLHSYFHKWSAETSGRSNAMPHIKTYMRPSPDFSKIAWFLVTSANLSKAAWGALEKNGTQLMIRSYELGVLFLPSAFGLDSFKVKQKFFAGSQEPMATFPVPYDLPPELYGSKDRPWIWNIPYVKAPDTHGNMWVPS
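Recombinant human Tdp1 (E. coli-expressed, 1 nM final) preincubated with compounds 15 min at room temperature, then 5'-biotin/3'-phosphotyrosine-FITC DNA substrate (15 nM final) added for 5 min. AlphaScreen beads (10 ug/ml final) added 10 min; cleavage lowers signal.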
TDP1 cell noCPT – qHTS for Inhibitors of human tyrosyl-DNA phosphodiesterase 1 (TDP1): qHTS in cells in absence of CPT; DT40 Tdp1-/- hTDP1 cells, no CPT, ATP luminescence, 48 h; Potency, µM (highest dose often 46.2 µM), for the others: at the top dose activity change, negative = growth inhibition, most hits filed as inhibitors; actives 15% (n = 420,000); note: potency is the fitted concentration of half-maximal effect; nearly all actives have a fitted effect of over 55% in size
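Luminescent ATP content (CellTiter-Glo) served as the growth readout. Knockout chicken DT40 cells expressing human TDP1 were exposed to compounds without camptothecin for a minimum 48 hr at 37 °C.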
Six1-Eya2 blk – Six1/Eya2 interaction inhibition; Q15475+O00167; AlphaScreen GST-Six1/His-Eya2 binding, biochemical; hits give low values; activity change, % (test concentration not listed); actives 0.56% (n = 360,000); in the data active = activity change below about -65%; inconclusive = mostly about -30% to -63%
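AlphaScreen with GST-Six1 and His-Eya2 (5X mix: 250 nM and 500 nM), glutathione donor and nickel acceptor beads; buffer 50 mM Tris pH 8.0, 300 mM NaCl, 1 mM TCEP; 1 h at 37 C in the dark.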
TDP1 cell CPT – DT40-hTDP1 cell growth loss with CPT; chicken DT40 Tdp1-/-;hTDP1 cells + 20 nM CPT, ATP luminescence, 48 h; actives 12% (n = 420,000); Potency, µM (titrated, usually from 46.2 µM), for the others: at the highest dose activity change, negative = growth inhibition, most hits filed as inhibitors; note: potency is the fitted concentration of half-maximal effect; nearly all actives have a fitted effect of over 55% in size
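Cell growth measured by CellTiter-Glo luminescence after a minimum 48 h, 37 C compound exposure with 20 nM CPT in Tdp1-knockout DT40 cells stably expressing hTDP1, seeded 400/well; qHTS titration format.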
IL-1B inflam inh – inhibitors of inflammasome signaling (IL-1 beta secretion). actives 4.7% (n = 360,000). THP-1 LPS/ATP IL-1B secretion, AlphaLISA, 16 h; hits give low values. activity change, % at 57.5 µM; in the data active = activity change below about -50%; inconclusive = mostly about -30% to -49%
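Secreted IL-1B measured by AlphaLISA bead assay after 16 h compound exposure of THP-1 cells; compounds (final up to 57.5 uM) added 1 h before LPS (250 ng/mL) and ATP (1.25 mM) stimulation; lower signal means less secretion.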
* hit, by the source's call; [ ] = remark or other dose. Unless noted, calls come from the whole dose curve; as a rule, active = well fitted curve in the direction sought with a large enough effect; inconclusive = small, poorly fitted or top-dose-only effect, or another doubt; inactive = no such curve, though single readings can be large; an effect the other way counts as inactive or inconclusive. % is set by controls: 0 for no effect and ±100 for the full control effect.

How did O=[N+]([O-])c1c(Nc2ccccc2O)ccc2nonc12 do in these assays?
CtBP-E1A blk: -7; TDP1 block: 5%; TDP1 cell noCPT: -25%; Six1-Eya2 blk: 0; TDP1 cell CPT: -12%; IL-1B inflam inh: 35

Results for O=C(NC1CC2CCC(C1)N2Cc1nnnn1Cc1ccco1)NC12CC3CC(CC(C3)C1)C2 (configuration not stated) ?
CtBP-E1A blk: 22; TDP1 block: 2%; TDP1 cell noCPT: 18µM*; Six1-Eya2 blk: 22; TDP1 cell CPT: 21µM*; IL-1B inflam inh: 31

How did NC1=NC(=Nc2cccc(Cl)c2)c2ccccc21 do in these assays?
CtBP-E1A blk: 15; TDP1 block: 0%; TDP1 cell noCPT: inconclusive; Six1-Eya2 blk: 10; TDP1 cell CPT: inconclusive; IL-1B inflam inh: -9

How did Cc1cc2cc3c(cc2nc1SCC(=O)O)OCCO3 do in these assays?
CtBP-E1A blk: -14; TDP1 block: -10%; TDP1 cell noCPT: -12%; Six1-Eya2 blk: 1; TDP1 cell CPT: -10%; IL-1B inflam inh: -2

How did Cc1ccc(Cl)cc1NC(=O)COC(=O)Cn1cnc2c1c(=O)n(C)c(=O)n2C do in these assays?
CtBP-E1A blk: -12; TDP1 block: 6%; TDP1 cell noCPT: inconclusive; Six1-Eya2 blk: 28; TDP1 cell CPT: 14%; IL-1B inflam inh: 5

Results for CCOC(=O)CCCCC(=O)c1[nH]c(=O)[nH]c1CSc1nc(C)cc(=O)[nH]1 ?
CtBP-E1A blk: 0; TDP1 block: 11%; TDP1 cell noCPT: 9%; Six1-Eya2 blk: 0; TDP1 cell CPT: 4%; IL-1B inflam inh: inconclusive

How did Cc1ccc2c(c1)c1c(n2CC(O)CNC2CCCC2)CCCC1 (configuration not stated) do in these assays?
TDP1 block: 5%; TDP1 cell noCPT: inconclusive; Six1-Eya2 blk: inconclusive; TDP1 cell CPT: inconclusive; IL-1B inflam inh: -90*

Results for COc1ccc(CCN2CCCC(CN(C)C(=O)c3ccoc3C)C2)cc1 (configuration not stated) ?
CtBP-E1A blk: 6; TDP1 block: 3%; TDP1 cell noCPT: -29%; Six1-Eya2 blk: -2; TDP1 cell CPT: -19%; IL-1B inflam inh: inactive

Results for COc1cccc(C2C3=C(N=C4SCC(=O)N42)c2ccccc2CC3)c1OC (configuration not stated) ?
CtBP-E1A blk: -4; TDP1 block: 7%; TDP1 cell noCPT: 21µM*; Six1-Eya2 blk: -12; TDP1 cell CPT: 23µM*; IL-1B inflam inh: -17

Results for CCCCCCSc1cccc(-c2nc3ccc(C)cn3c2NC2CCCCC2)c1 ?
CtBP-E1A blk: -1; TDP1 block: 0%; TDP1 cell noCPT: inconclusive; Six1-Eya2 blk: 7; TDP1 cell CPT: inconclusive; IL-1B inflam inh: -4

How did CCCS(=O)(=O)Nc1ccc(N2CCCCC2)c(S(=O)(=O)Nc2ccccc2OC)c1 do in these assays?
CtBP-E1A blk: -1; TDP1 block: -7%; TDP1 cell noCPT: 16µM*; Six1-Eya2 blk: -11; TDP1 cell CPT: inconclusive; IL-1B inflam inh: -6

How did Cc1ccc(CNC(=O)Cn2ncc3c(C)n(Cc4ccc(Cl)cc4)c(C)c3c2=O)cc1 do in these assays?
TDP1 block: -3%; TDP1 cell noCPT: inconclusive; TDP1 cell CPT: inconclusive

Results for Cc1ccc(CN2C(=O)c3ccccc3Sc3ccc(C(=O)NCCN4CCOCC4)cc32)cc1 ?
CtBP-E1A blk: -18; TDP1 block: 5%; TDP1 cell noCPT: inconclusive; Six1-Eya2 blk: -1; TDP1 cell CPT: inconclusive; IL-1B inflam inh: -16

Results for CS(=O)(=O)c1cccc(C(=O)Nc2ccc(S(=O)(=O)N3CCCCC3)cc2)c1 ?
CtBP-E1A blk: -3; TDP1 cell noCPT: 18µM*; Six1-Eya2 blk: -2; TDP1 cell CPT: 10µM*; IL-1B inflam inh: 11

What do the screens show for `O=c1[nH]cnc2c1sc1nc3c(c(-c4ccc(Cl)cc4)c12)CCC3`?
CtBP-E1A blk: -71*; TDP1 block: -1%; TDP1 cell noCPT: -28%; Six1-Eya2 blk: inconclusive; TDP1 cell CPT: -5%; IL-1B inflam inh: 56

Results for O=C(Oc1ccc2c(c1)OCC2=O)c1ccccc1 ?
CtBP-E1A blk: -2; TDP1 block: 0%; TDP1 cell noCPT: -21%; Six1-Eya2 blk: -71*; TDP1 cell CPT: 2%; IL-1B inflam inh: 11

Results for Cc1ccc([S+](=O)([O-])N(c2ccccc2)[S+](=O)([O-])C(F)(F)F)cc1 ?
TDP1 block: 3%

How did O=S(=O)(c1ccc(N2CCN(Cc3ccc4c(c3)OCO4)CC2)nc1)N1CCOCC1 do in these assays?
TDP1 block: 3%

How did COc1ccc(CSc2nnc(C)s2)cc1F do in these assays?
CtBP-E1A blk: -2; TDP1 block: 5%; TDP1 cell noCPT: -13%; Six1-Eya2 blk: 3; TDP1 cell CPT: -8%; IL-1B inflam inh: -11

What do the screens show for `COc1ccc(Cn2c(C(=O)O)c(CNCCc3cccs3)c3ccc(C)cc32)cc1`?
TDP1 block: 3%; TDP1 cell noCPT: 23µM*; TDP1 cell CPT: inconclusive

What do the screens show for `O=C(C1CCCCC1)N1CCC(c2nc3c(nnn3Cc3ccccc3Cl)c(=O)[nH]2)CC1`?
CtBP-E1A blk: 0; TDP1 cell noCPT: 21%; Six1-Eya2 blk: 2; TDP1 cell CPT: -18%; IL-1B inflam inh: 4

Results for CCC(=O)Oc1c(Sc2ccc(Cl)cc2)c(C)nn1-c1ccccc1 ?
TDP1 block: 12%; TDP1 cell noCPT: 0.52µM*; TDP1 cell CPT: inconclusive

How did COc1ccc(CC2(CO)CCN(Cc3ccc(OC(F)(F)F)cc3)CC2)cc1 do in these assays?
CtBP-E1A blk: -1; TDP1 block: -2%; TDP1 cell noCPT: 18µM*; Six1-Eya2 blk: 0; TDP1 cell CPT: inconclusive
